Assay outcomes as filed in PubChem.
In the library only some 3.5% were active in any assay of this set; here they are far more common.
GPR151 ag: activators of human GPR151; Q8TDV0; 650,000 compounds, 1% hits; activation, % at 11.2 µM; AID 1508602; PathHunter beta-arrestin GPR151 cells, luminescence; in the data active means activation above about 4.9%;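 further: 0% = median of compound wells and 100% = cells with positive control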
Target sequence (Q8TDV0 whole entry, looked up): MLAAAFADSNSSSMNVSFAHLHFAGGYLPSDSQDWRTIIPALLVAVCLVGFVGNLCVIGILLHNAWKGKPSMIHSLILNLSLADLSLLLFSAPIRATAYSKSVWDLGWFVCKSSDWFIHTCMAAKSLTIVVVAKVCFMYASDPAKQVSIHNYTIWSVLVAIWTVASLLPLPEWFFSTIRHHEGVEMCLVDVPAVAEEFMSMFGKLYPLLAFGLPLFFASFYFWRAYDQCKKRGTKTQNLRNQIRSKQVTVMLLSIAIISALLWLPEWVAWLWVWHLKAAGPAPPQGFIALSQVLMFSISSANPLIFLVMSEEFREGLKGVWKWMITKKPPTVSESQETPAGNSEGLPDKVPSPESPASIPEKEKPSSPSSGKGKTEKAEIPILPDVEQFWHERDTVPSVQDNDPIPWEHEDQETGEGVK
TEAD-YAP block: TEAD-YAP interaction inhibition. HEK-TIYL cells, TEAD-Gal4/YAP UAS-luciferase luminescence. inhibition, % at 9.12 µM. 640,000 compounds, 1.4% hits; in the data active means inhibition above about 32%;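 further: 0% = median of test compound wells and 100% = reference inhibitor wells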
FBW7 act: human FBW7 E3 ligase activation, primary screen; Q969H0; AlphaScreen FBW7–phospho-cyclin E peptide binding, activator screen; normalized activity (activation), % at 26.1 µM; 650,000 compounds, 0.13% hits; AID 1259310; in the data active means normalized activity above about 1.9%;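 further: purified mutant Fbw7 with reduced substrate affinity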
MITF primary: inhibitors of human MITF. O75030. AlphaScreen MITF homodimerization, bead proximity signal. inhibition, % at 2.6 µM. 650,000 compounds, 0.91% hits. AID 1259374; in the data active means inhibition above about 50%;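 further: 0% = vehicle wells with protein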
* hit, by the source's call.

SMILES	GPR151 ag	TEAD-YAP block	FBW7 act	MITF primary
CC1=CC2=NC(=O)/C(=C\c3ccc(OC(=O)c4ccccc4F)c(Cl)c3)C(=N)N2O1	0.7	3.5	0.3	10.2
O=C1NC(=O)N(c2cccc(Cl)c2)C(=O)/C1=C/c1ccc(I)o1	-0.2	9.0	-0.1	67.0*
CCOC(=O)c1c(NC(=O)C2C3C=CC(C3)C2(C)C(=O)O)sc2c1CCCC2 (stereo not given)	1.9	39.8*	-1.4	60.0*
COc1cccc(/C=C/C(=O)OC2CCOC2=O)c1OC (stereo not given)	-1.6	-2.0	-0.1	-10.2
CCOc1cc(/C=N/Nc2nc3c(c(=O)n(C)c(=O)n3C)n2Cc2ccccc2)ccc1O	-1.0	43.7*	0.1	0.3
c1ccc(Cn2nnnc2-c2ccc(Nc3nccc(-c4cccc(N5CCOCC5)c4)n3)cc2)cc1	-0.7	-0.1	2.0*	18.9
O=C(O)CCCCCN1C(=O)CSC1=S	-1.0	32.5*	0.0	-13.2
COC(=O)c1c(C)oc2c1cc(NS(=O)(=O)c1cc(C)ccc1C)c1ccccc12	4.7	-7.8	0.0	-8.4
COc1ccc(C2=C(c3ccc(OC)cc3)C3(c4ccccc4)C(=O)C2(c2ccccc2)C2C(=O)N(c4ccc5c(c4)OCO5)C(=O)C23)cc1 (stereo not given)	0.8	-18.2	-0.2	12.2
Cc1ccc(C(=O)O/N=C(\N)c2ccccn2)c(C)c1	-10.3	89.5*	0.1	-4.0
C=CCN1CCN(c2ccc(OC)cc2)C1=O	-3.2	-50.7	0.2	13.1
CC1=C(C(=O)OC2CCCCC2)C(c2ccc(F)cc2)C2=C(CC(c3ccccc3)CC2=O)N1 (stereo not given)	-0.3	9.1	1.9*	14.2
CCCCC(C(=O)O)N1C(=O)/C(=C\c2ccc(C)o2)SC1=S (stereo not given)	0.1	7.2	-0.9	26.4
CCOc1ccc(C(=O)NC(=S)Nc2ccccc2C(=O)OC)cc1[N+](=O)[O-]	2.1	0.5	-0.1	-6.2
Cc1cnc(NC(=O)CN2CCN(c3ccccn3)CC2)s1	-0.6	65.2*	0.2	10.7
COc1ccc2c(c1)c1c3n2CCN(Cc2ccccc2)C3=[N+](C)CC1	2.9	42.0*	0.0	0.7
COc1cccc(N2C[C@@H]3C[C@@H](c4cnn(-c5ccccc5)c4)N4CCC[C@@]34C2=O)c1	1.0	36.9*	0.0	-2.4
CCOc1ccc(C2C(C(=O)OC)=C(C)NC3=C2C(=O)CC(c2ccc(OC)c(OC)c2)C3)cc1OC (stereo not given)	-0.5	40.6*	-0.1	-1.2
COc1ccc(Oc2ccc(N3C(=O)c4cccc([N+](=O)[O-])c4C3=O)cc2)cc1	-0.8	0.3	0.0	6.3
CCCCC(=O)NC(c1ccc(Cl)cc1Cl)c1ccc2cccnc2c1O (stereo not given)	0.9	46.1*	-0.5	17.4
O=C(NC1CCCCC1)C1CCN(S(=O)(=O)c2ccc(Br)s2)CC1	0.2	5.3	0.0	-9.6
NC(=O)NC(=O)COC(=O)c1oc2ccccc2c1COc1ccccc1	0.0	4.5	0.1	-4.2
CC(NC(=O)NC1CCCCC1)C(c1ccccc1)N1CCN(C)CC1 (stereo not given)	-0.7	7.4	0.2	15.4
Cc1ccc(N=Cc2ccc(O)cc2O)c(C)c1	0.0	-3.3	0.0	-8.8
CCOC(=O)/C=C/C(=O)Nc1cc(Cl)c(Cl)cc1Cl	1.0	58.3*	0.0	-1.0
SMILES	GPR151 ag	TEAD-YAP block	FBW7 act	MITF primary
CCS(=O)(=O)C1=NN2C(=N)/C(=C\c3ccc([N+](=O)[O-])o3)C(=O)N=C2S1	-0.4	3.3	-0.7	93.0*
CCCCOC(=O)C1=C(C)NC(=O)NC1c1ccc(O)c([N+](=O)[O-])c1 (stereo not given)	1.9	3.2	0.6	9.4
Cc1cc(NC(c2cccc(Br)c2)c2ccc3cccnc3c2O)no1 (stereo not given)	4.1	84.0*	-1.0	16.9
COC(=O)C(=NNc1ccc2c(c1)OCCO2)C(=O)OC	-1.7	80.5*	0.7	-0.5
Cc1noc(C)c1S(=O)(=O)N1CCCC(C(=O)NC(C)(C)C)C1 (stereo not given)	-0.4	2.1	-0.1	8.1
O=C(c1ccccc1C(=O)N1CCOCC1)N1CCOCC1	1.0	-4.2	-0.1	5.2
Cc1ccc(-c2cc(C(=O)NC(C)(C)CO)no2)cc1	-0.9	-28.8	0.1	19.8
O=C(CSc1ccncc1)NCC1CCC(c2nc3ccccc3[nH]2)CC1 (stereo not given)	1.4	0.4	-0.1	-1.4
CC(C)n1c(N2CCN(Cc3ccc4c(c3)OCO4)CC2)nc2c(Nc3ccc4c(c3)OCO4)ncnc21	0.2	2.4	-0.1	-5.8
COCCCNC(=O)/C(C#N)=C/c1c(Oc2cc(C)cc(C)c2)nc2c(C)cccn2c1=O	-1.4	33.0*	0.0	14.2
CC1CCCC(NC(=O)CCCNC(=O)Cn2cnc3sc4c(c3c2=O)CCCC4)C1C (stereo not given)	0.1	7.1	0.1	-16.3
COc1cccc(/C=N/NC(=O)c2cc(-c3ccc(C)o3)[nH]n2)c1O	-0.8	22.0	0.4	40.6
O=C(O)C1C(C(=O)Nc2ccc(Cl)cc2)C2C=CC1C21CC1 (stereo not given)	-1.5	-12.5	0.5	17.8
O=C(c1cc(-c2cccc(O)c2)on1)N1CCOCC1	-4.9	64.7*	0.1	14.8
CCc1ccc(OCC(=O)Nc2ccccc2NC(C)=O)cc1	3.5	-19.3	-0.2	-15.3
Cn1c(=O)oc2cc(S(=O)(=O)N3CCCc4ccccc43)ccc21	-0.6	55.1*	0.8	8.1
COc1cccc(N2C(=O)NC(=O)/C(=C/c3ccc([N+](=O)[O-])o3)C2=O)c1	-1.6	-7.3	0.2	66.6*
Cc1ccc(-c2nc3cc(NC(=O)c4cc(Cl)ccc4Cl)ccc3o2)cc1Br	0.1	-12.7	-0.1	-4.1
O=C(NCCc1ccccc1)c1ccc(OC2CCN(C(=O)Cn3cncn3)CC2)cc1	-0.1	76.5*	-0.1	0.3
CCOc1ccc(Nc2nc(-c3sc(C)nc3C)cs2)cc1	-0.5	41.3*	-0.1	6.0
Cc1ccc(/C=C2/SC(=S)N(CN3CCOCC3)C2=O)o1	-1.1	0.8	-0.5	78.4*
Cc1cc(NC(=O)CN(C)CCOc2ccccc2)ccc1Br	1.2	4.5	0.1	35.7
COC(=O)c1ccccc1NC(=O)COc1ccc(F)cc1	-1.9	3.1	0.2	0.0
CCCN1CCN(C(=S)Nc2cc(Cl)ccc2OC)CC1	0.8	3.5	0.1	4.9
Cc1ccc(Nc2nc(-c3c(C)nc4ccccn34)cs2)cc1	1.8	53.3*	0.0	14.9
SMILES	GPR151 ag	TEAD-YAP block	FBW7 act	MITF primary
CCNc1nccc(Nc2ccc(N3CCOCC3)cc2)n1	-1.8	-2.3	0.7	16.0
O=[N+]([O-])c1cccc(S(=O)(=O)N2CCc3ccccc3C2)c1	0.7	1.4	0.1	0.4
COC(=O)CNc1ncnc2scc(-c3ccccc3)c12	-0.8	-4.0	0.2	10.4
N#Cc1cc2c(=O)n3ccccc3nc2n(Cc2ccccc2)c1=NC(=O)c1ccccc1	0.2	5.3	0.3	-1.1
Cc1ccc(NC(=O)C2CC(=O)NC(N3CCOCC3)=N2)cc1 (stereo not given)	0.2	-1.0	0.2	5.0
COc1cccc(/C=N/Nc2cc(-n3cc(C)cn3)ncn2)c1O	-1.9	87.8*	-0.5	73.4*
